PAD4 inh = PAD4 (human) enzyme inhibition; AID 485272; 0.41% of 330,000 active; Q9UM07; recombinant PAD4, RCA probe fluorescence polarization; inhibition, % at 6.36 µM;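 active means percent inhibition above a cutoff equal to the mean of all tested compounds plus 3 SD, cut at about 15% in these data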;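 further: 0% = PAD4 with RCA probe and DMSO and 100% = probe without PAD4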
Target sequence (Q9UM07 whole entry, looked up): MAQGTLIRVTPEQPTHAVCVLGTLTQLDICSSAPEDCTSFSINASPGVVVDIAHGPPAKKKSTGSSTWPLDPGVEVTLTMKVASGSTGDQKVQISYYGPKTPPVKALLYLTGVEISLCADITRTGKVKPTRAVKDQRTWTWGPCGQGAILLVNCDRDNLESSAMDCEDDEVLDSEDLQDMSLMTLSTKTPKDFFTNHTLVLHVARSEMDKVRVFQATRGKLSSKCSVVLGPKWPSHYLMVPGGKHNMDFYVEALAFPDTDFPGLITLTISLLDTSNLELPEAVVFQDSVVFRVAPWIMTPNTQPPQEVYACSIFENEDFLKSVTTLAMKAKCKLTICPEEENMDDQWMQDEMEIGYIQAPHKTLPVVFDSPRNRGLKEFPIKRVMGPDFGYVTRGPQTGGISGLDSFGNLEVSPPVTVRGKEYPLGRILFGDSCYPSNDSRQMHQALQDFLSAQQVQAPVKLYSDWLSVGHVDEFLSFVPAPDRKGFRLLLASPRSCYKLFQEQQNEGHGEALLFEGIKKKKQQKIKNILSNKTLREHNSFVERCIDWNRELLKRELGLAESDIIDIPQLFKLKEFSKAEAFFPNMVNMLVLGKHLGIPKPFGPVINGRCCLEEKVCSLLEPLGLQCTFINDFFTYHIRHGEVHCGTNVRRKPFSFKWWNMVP
pPAFAH inh = pPAFAH (human) enzyme inhibition | Q13093 | recombinant pPAFAH, FP-rhodamine probe fluorescence polarization | inhibition, % at 3.39 µM | 1.5% of 330,000 active;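 active means inhibition above the mean inhibition across the screen plus 3 SD, cut at about 25% in these data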;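 further: inhibitors block binding of the rhodamine activity-based probe so polarization drops; 0% = enzyme with DMSO and 100% = wells lacking pPAFAH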
Fam108B counter = blocks mouse Fam108B hydrolase in RBBP9 counter-screen; recombinant Fam108B, FP-Rh probe fluorescence polarization; inhibition, % at 9.51 µM; 0.33% of 300,000 active;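 active means inhibition above the screen mean inhibition plus 3 SD, computed separately per campaign, cut at about 18% in these data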;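 further: inhibitors lower polarization as less probe binds the enzyme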
GSTO1 counter = blocks human GSTO1 in RBBP9 counter-screen; P78417; recombinant GSTO1, activity-based probe fluorescence polarization; inhibition, % at 5.96 µM; 1.1% of 300,000 active; AID 1974;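 active means inhibition above the campaign mean inhibition plus 3 SD, cut at about 35% in these data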;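 further: 0% = GSTO1-1 with DMSO and 100% = wells lacking GSTO1-1 enzyme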
PME-1 primary = PME-1 (human) inhibition; 0.53% of 320,000 active; recombinant PME-1, FP-Rh probe fluorescence polarization; Q9Y570; inhibition, % at 5.9 µM;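 active means inhibition above the campaign mean of all compounds plus 3 SD, cut at about 26% in these data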;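 further: competitive labeling of PME-1 active site by serine hydrolase directed probe; 0% = PME-1 with DMSO and 100% = wells lacking PME-1 enzyme; inhibitors block probe labeling so polarization falls and inhibition rises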
GSTO1 inh conf = confirmation of human GSTO1 inhibitors; shares compounds with GSTO1 counter; recombinant GSTO1, probe fluorescence polarization; inhibition, % at 5.96 µM; 54% of 2,400 active; AID 2176;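 active means inhibition above the primary screen's cutoff, its mean inhibition plus 3 SD, cut at about 35% in these data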;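 further: loss of polarization as inhibitors block binding of rhodamine sulfonate ester activity probe; 0% = GSTO1 with DMSO and 100% = wells lacking GSTO1 enzyme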
GSTO1 ABPP inh = inhibitors of recombinant human GSTO1; shares compounds with GSTO1 counter; gel ABPP SE-Rh probe fluorescence; inhibition, % at 1 µM; 30% of 130 active; AID 463110;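 active means inhibition of the enzyme GSTO1 above about 75%, limit read from the data; inactive means inhibition below that limit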
Starred values were filed as active, the others as inactive. Compounds with a hit are over-represented: about 2.3% of the library has one in this group of screens.

COC(C)(C)CCCC(C)C/C=C/C(C)=C/C(=O)OC(C)C (stereo not given) was read as PAD4 inh -7, pPAFAH inh -1 and PME-1 primary 1.
CC(C)(C)N1C(=O)NC(=O)/C(=C\c2ccc3c(c2)CCN3CCCCl)C1=O was read as PAD4 inh 1, pPAFAH inh 17, Fam108B counter 4, GSTO1 counter 38*, PME-1 primary -1 and GSTO1 inh conf 66*.
Screening Oc1ccc2c3c1O[C@H]1c4[nH]c5ccccc5c4C[C@@]4(O)C(C2)N(CC2CC2)CC[C@]314 returned PAD4 inh -3, pPAFAH inh 16, Fam108B counter 4, GSTO1 counter 40*, PME-1 primary 2 and GSTO1 inh conf 3.
Screening COCCCNC(=O)c1c(N)n(Cc2ccco2)c2nc3ccccc3nc12 returned PAD4 inh -10, pPAFAH inh 12, Fam108B counter -1, GSTO1 counter 5 and PME-1 primary -12.
For CN1C[C@H](CO)C[C@@H]2c3cccc4[nH]cc(c34)C[C@H]21 the results were PAD4 inh -3, pPAFAH inh 0, Fam108B counter -1, GSTO1 counter 14 and PME-1 primary -14.
Screening [N-]=[N+]=NCc1cn2cccnc2n1 returned PAD4 inh -7, pPAFAH inh 2, Fam108B counter -1, GSTO1 counter -3 and PME-1 primary 0.
C/C=C1\NC(=O)[C@@H](NC(=O)[C@H](CCc2ccc(O)cc2)NC(=O)[C@H](C)NC(=O)[C@H](O)CO)[C@@H](C)OC(=O)[C@H](C(C)C)NC(=O)[C@H](Cc2ccc(O)cc2)N(C)C(=O)[C@H](Cc2ccccc2)N2C(=O)C(CC[C@H]2O)NC1=O (stereo not given in full) was read as PAD4 inh -2 and pPAFAH inh -1.
Screening CN1CCN(c2ccc([N+](=O)[O-])c3no[n+]([O-])c23)CC1 returned PAD4 inh -10, pPAFAH inh 1, Fam108B counter -22, GSTO1 counter 47* and PME-1 primary -28.
`Nc1c(Cl)cc([N+](=O)[O-])cc1Cl` gave PAD4 inh 0, pPAFAH inh 4, Fam108B counter 0, GSTO1 counter 8 and PME-1 primary 9.
For CC1CCN(C(=O)CCl)CC1 the results were PAD4 inh 1, pPAFAH inh 2, Fam108B counter 4, GSTO1 counter 93*, PME-1 primary 2, GSTO1 inh conf 95* and GSTO1 ABPP inh 83*.
COC(=O)C1=CO[C@H](C)[C@H]2CN3CC[C@@]4(C(=O)Nc5ccccc54)[C@@H]3C[C@H]12 was read as PAD4 inh 4, pPAFAH inh 7, Fam108B counter 1, GSTO1 counter 0 and PME-1 primary 0.
Screening CC(C)CN(CC(C)C)c1ccc(C=C2C(=O)NC(=S)NC2=O)cc1[N+](=O)[O-] returned PAD4 inh -5, pPAFAH inh 11, Fam108B counter 11, GSTO1 counter 42*, PME-1 primary 9 and GSTO1 inh conf 27.
`C=CCN1C(=O)/C(=C/c2ccc3c(c2)CCCN3CCC)C(=O)NC1=S` gave PAD4 inh -3, pPAFAH inh 4, Fam108B counter -6, GSTO1 counter 8 and PME-1 primary -10.
`C[C@H](NC(=O)N1C[C@H]2C[C@@H](C1)c1cccc(=O)n1C2)C(=O)Nc1ccc(F)c(F)c1` gave PAD4 inh 2, pPAFAH inh -4, Fam108B counter -1, GSTO1 counter 2 and PME-1 primary 4.
Screening CCCCNC(=O)c1c(N)n(CCCOC)c2nc3ccccc3nc12 returned PAD4 inh 2, pPAFAH inh 13, Fam108B counter 9, GSTO1 counter 51*, PME-1 primary 8 and GSTO1 inh conf 17.
For CCC(C)/C=C(C)/C=C/C1=CC2=C(Cl)C(=O)C(C)(OC(C)=O)C(=O)C2=CO1 (stereo not given) the results were PAD4 inh -2, pPAFAH inh 32*, Fam108B counter 11, GSTO1 counter 43*, PME-1 primary 8 and GSTO1 inh conf 40*.
`O=C1C(c2ccccc2)=C(N2CC2)c2ccccc21` gave PAD4 inh -3, pPAFAH inh 5, Fam108B counter -2, GSTO1 counter 41*, PME-1 primary 3 and GSTO1 inh conf 33.
CC(C)CNC(=O)c1c(N)n(Cc2ccco2)c2nc3ccccc3nc12 was read as PAD4 inh -31, pPAFAH inh 22, Fam108B counter 15, GSTO1 counter 42*, PME-1 primary 0 and GSTO1 inh conf -1.
`Cc1c(N)c(C)c([N+](=O)[O-])c(C)c1[N+](=O)[O-]` gave PAD4 inh -1, pPAFAH inh 2, Fam108B counter 0, GSTO1 counter 2 and PME-1 primary 1.
For Nc1c(C(=O)OCC2CCCO2)c2nc3ccccc3nc2n1Cc1cccs1 (stereo not given) the results were PAD4 inh -9, pPAFAH inh 12, Fam108B counter 0, GSTO1 counter 39*, PME-1 primary 12 and GSTO1 inh conf 5.
CC(C)(C)c1ccc(O)c(N=Cc2c(O)ccc3ccccc23)c1 was read as PAD4 inh -6, pPAFAH inh 19, Fam108B counter 9, GSTO1 counter 69*, PME-1 primary 1 and GSTO1 inh conf 8.
`CC(C)CNC(=O)c1c(N)n(Cc2ccc3c(c2)OCO3)c2nc3ccccc3nc12` gave PAD4 inh 7, pPAFAH inh 6, Fam108B counter 8, GSTO1 counter 62*, PME-1 primary 5 and GSTO1 inh conf 1.
Screening CCOc1cc2c(cc1OCC)-n1cccc1C(c1ccc(C(C)C)cc1)NC2 (stereo not given) returned PAD4 inh -2, pPAFAH inh 6, Fam108B counter 5, GSTO1 counter 10 and PME-1 primary -3.
Screening COc1ccc(NC(=O)N2C[C@@H]3C[C@@H](C2)c2cccc(=O)n2C3)cc1 returned PAD4 inh 1, pPAFAH inh 0, Fam108B counter 1, GSTO1 counter -3 and PME-1 primary -3.
`COC(=O)C1=C(c2cccc(OCc3ccccc3)c2)C[C@@H]2CC[C@H]1N2C(=O)NCCc1ccc(F)cc1` gave PAD4 inh 2, pPAFAH inh 4 and PME-1 primary -3.
CC(C)CCNC(=O)c1c(N)n(Cc2ccc3c(c2)OCO3)c2nc3ccccc3nc12 was read as PAD4 inh -4, pPAFAH inh 0, Fam108B counter 7, GSTO1 counter 40*, PME-1 primary 0 and GSTO1 inh conf 69*.
